We go through 9 compounds from PubChem BioAssay (NCI).

What all share (assay): NCI-60 one-dose screen, 48 h (100 = growth as untreated, 0 = no growth, -100 = all killed)
In assay [1] the test system is HCT-15 colon. The note with it: 10 µM.
Assay [2] has as its system HT29 colon. Particulars: 10 µM.
In assay [3] the test system is SNB-75 CNS. The note with it: 10 µM.
Assay [4] has as its system SNB-19 CNS. Particulars: 10 µM.
For assay [5], the system named is U251 CNS. Particulars: 10 µM.
Assay [6] relates to PC-3 prostate. Particulars: 10 µM.
The subject of assay [7] is SK-MEL-5 melanoma. The note with it: 10 µM.
The subject of assay [8] is UACC-62 melanoma. The note with it: 10 µM unless noted.
The subject of assay [9] is LOX IMVI melanoma. The note with it: 10 µM.
The subject of assay [10] is SK-MEL-28 melanoma. Particulars: 10 µM.
Assay [11] relates to SK-MEL-2 melanoma. The note with it: 10 µM.
For assay [12], the system named is EKVX NSCLC. Particulars: 10 µM.
Assay [13] deals with SN12C renal. The note with it: 10 µM.
Assay [14] has as its system UO-31 renal. The note with it: 10 µM.
The test system of assay [15] is TK-10 renal. Particulars: 10 µM unless noted.
The test system of assay [16] is ACHN renal. Particulars: 10 µM.
In assay [17] the test system is CAKI-1 renal. The note with it: 10 µM.
Assay [18] deals with A498 renal. The note with it: 10 µM.
Assay [19] relates to CCRF-CEM leukemia. Particulars: 10 µM.
The test system of assay [20] is MOLT-4 leukemia. The note with it: 10 µM.

SMILES strings stand for the structures. Compounds without any hit were thinned out: in the full panel of roughly 83,000, 20% have a hit.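 Interpretation: 100, growth as untreated; towards 0, rising growth inhibition; 0, no net growth; 0 to -100, cell death. Compounds scoring below 10 were considered active.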 Values without a mark were called inactive. Active and inactive are the calls of the source.

With `Brc1cnc2ccccc2c1`, the growth is 101% in [1]; 102% in assay [2]; 106% in assay [3]; 95.5% in [4]; 103% in assay [5]; 97% in assay [6]. Besides, the growth in assay [7] is 106%; in assay [8], 93.4%; in assay [9] it was 101%; in assay [10], 113%; in assay [11], 100%; in [12], 103%. For the same compound, the growth in assay [13] is 98.4%; in assay [14] it was 78.2%; in [15], 102%; in assay [16] it was 98.2%; in assay [17], 97.7%; in assay [18], 99%. The growth in assay [19] is 108%; in [20], 101%.
Take `C[N+](C)(C)C(=O)c1ccccc1`: the growth in assay [1] was 101%; in [2] it was 104%; in assay [3], 94.8%; in assay [4], 102%; in assay [5], 107%; in [6] it was 102%. Besides, the growth was 105% in assay [7]; 94% in assay [8]; 99.9% in assay [9]; 116% in [10]; 98.6% in [11]; 108% in [12]. The growth in assay [13] is 95.8%; in assay [14], 85.9%; in [15], 102%; in [16], 107%; in assay [17], 99.9%; in [18] it was 98%. Besides, the growth was 104% in [19] and 103% in assay [20].
As for `CN(C)C(=O)Oc1cccc([N+](C)(C)C)c1`, the growth is 95.6% in [1]; 115% in assay [2]; 85.1% in assay [3]; 105% in assay [4]; 97.9% in assay [5]; 98.5% in [6]. In addition, the growth in assay [7] was 94.9%; in [8] it was 104%; in assay [9] it was 105%; in assay [10], 108%; in assay [11], 124%; in assay [12] it was 93.1%. In addition, the growth was 97.8% in [13]; 98.6% in [14]; 125% in assay [15]; 97.9% in assay [16]; 89.9% in assay [17]; 95.5% in [18]. For the same compound, the growth in assay [19] was 113%; in assay [20] it was 102%.
Regarding `O=C(N/N=C\c1cc(Br)cc(Br)c1O)N/N=C/c1cc(Br)cc(Br)c1O`, the growth is 33.6% in [1]; 105% in assay [2]; 49% in assay [3]; 68.2% in assay [4]; 46.1% in [5]; -1.34% (active) in assay [6]. In addition, the growth in [7] is 45.3%; in assay [8], 39%; in assay [9], 50.5%; in assay [10], 81.9%; in assay [11], -23.8% (active); in assay [12] it was 69.3%. Further, the growth was 59% in assay [13]; 31% in assay [14]; 65.5% in [15]; 52.2% in assay [16]; 41.4% in assay [17]; 70.4% in assay [18]. Further, the growth was 3.69% (active) in assay [19] and 36.4% in assay [20].
As for `O=S(=O)(O)C(Nc1ccccc1)c1ccccc1` (configuration not stated), the growth in assay [1] is 105%; in assay [2] it was 105%; in assay [3], 71.9%; in assay [4], 101%; in [5], 101%; in assay [6] it was 102%. For the same compound, the growth was 77.3% in [7]; 88.9% in [8]; 93.8% in [9]; 104% in assay [10]; 82.2% in assay [11]; 104% in assay [12]. In addition, the growth in assay [13] is 97.8%; in [14], 92.7%; in [15] it was 100%; in assay [16], 97.6%; in [17], 93.8%; in [18], 81.3%. Also, the growth is 115% in [19] and 106% in [20].
As to `Nc1ncnc2c1nc(N)n2C1OC(CO)C(O)C1O` (configuration not stated), the growth in assay [1] is -7.88% (active); in assay [2], -4.96% (active); in assay [3] it was -75.8% (active); in assay [4], -16.5% (active); in assay [5], 2.54% (active); in assay [6], -11.7% (active). In addition, the growth in assay [7] is -87.6% (active); in assay [8] it was -68.3% (active); in assay [9], -80.3% (active); in [10], -48.1% (active); in [11] it was -11.6% (active); in assay [12], -33.2% (active). Also, the growth in assay [13] was -22.8% (active); in [14], -53.9% (active); in assay [15] it was -14.2% (active); in [16], 2.76% (active); in assay [17], -28.6% (active); in [18], -80.3% (active). Moreover, the growth in assay [19] and in assay [20] was 1.73% (active) each time.
For `O=C1c2ccccc2C(=O)c2c1ccc(C(=O)O)c2[N+](=O)[O-]`, the growth is 105% in [1]; 93.8% in assay [2]; 91.2% in [3]; 109% in assay [4]; 99.6% in assay [5]; 94.8% in [6]. Besides, the growth in assay [7] was 109%; in assay [8], 106%; in assay [9], 88.4%; in assay [10], 101%; in [11], 119%; in assay [12], 109%. Also, the growth is 101% in assay [13]; 85.1% in [14]; 109% in [15]; 98.8% in assay [16]; 98.8% in [17]; 84% in assay [18]. Also, the growth in assay [20] was 93.5%.
In the case of `CC1=NN(c2ccccc2)C(=O)/C1=C\N1CC(=O)NC1=S`, the growth in assay [1] is 107%; in assay [2], 103%; in [3] it was 91.2%; in [4], 101%; in [5] it was 98.3%; in [6] it was 93.6%. The growth in [7] is 101%; in assay [8], 97.1%; in assay [9], 98.4%; in assay [10] it was 112%; in [11] it was 108%; in assay [12], 105%. The growth is 101% in assay [13]; 92% in assay [14]; 122% in assay [15]; 98.8% in assay [16]; 98% in [17]; 92.9% in assay [18]. Besides, the growth in [20] was 102%.
On to `CC1(C)N=C(N)N=C(N)N1c1ccc(Cl)cc1`, for which the growth in assay [1] is 73.6%; in assay [2] it was 29.8%; in [3] it was 75.8%; in assay [4] it was 58%; in assay [5] it was 31.5%; in assay [6], 33.1%. Moreover, the growth in [7] is 31.7%; in assay [8] it was 41.4%; in assay [9], 24.6%; in assay [10], 90.4%; in assay [11], 71%; in assay [12] it was 48.4%. For the same compound, the growth is 41.4% in assay [13]; 85.9% in assay [14]; 69.7% in [15]; 67.4% in assay [16]; 99.9% in assay [17]; 120% in [18]. Further, the growth in assay [20] was 53.6%.
